Screening results: PubChem BioAssay, several laboratories
TROY NFkB inh: blocks TROY-dependent signaling in reporter cells; hit rate 0.98% among 360,000; inhibition, % at 10 µM; Q293 LMP1-TROYcd NF-kB luciferase reporter, 4 h;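 active = compounds whose plate-normalised and pattern-corrected inhibition of the luciferase reporter signal at the single screening dose is 50% or more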
HIF-2a inh: inhibitors of HIF-2a. 786-0 RCC cells HIF-2a reporter, luciferase luminescence, overnight. inhibition, % at 18.8 µM. hit rate 0.72% among 360,000;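 active = inhibition of the luminescence signal of 40% or more relative to plate controls, in a single-dose primary screen at 18.75 µM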
MITF TRPM1 inh: inhibitors of MITF-driven TRPM1 promoter in melanoma cells | SK-MEL-5 TRPM1 promoter luciferase, 24 h | inhibition, % at 12.5 µM | hit rate 0.83% among 330,000 | AID 488899;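 active = mean inhibition across replicates of 60% or more, whatever share of single replicates reaches that level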
TWEAK-Fn14 inh: inhibitors of TWEAK-Fn14 interaction signaling; hit rate 2% among 360,000; TWEAK-stimulated Fn14 reporter cells, luciferase luminescence, 8 h; inhibition, % at 10 µM; in the data active = inhibition above about 50%
LMP1 NFkB inh: reduces LMP1-driven NF-kappaB luciferase signal | LMP1-induced NF-kappaB luciferase reporter cells, luminescence | inhibition, % at 12.5 µM | hit rate 0.69% among 350,000; in the data active = inhibition above about 41%;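 also: 0% = neutral control wells and 100% = reference inhibitor control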
Peg3 prom inh-1: inhibitors of Peg3 promoter | inhibition, % at 20 µM | HeLa PEG-Prom luciferase reporter, luminescence, overnight | AID 588405 | hit rate 1.7% among 360,000;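 active = inhibition of at least 50% at 20 µM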
Peg3 prom inh-2: confirmation of Peg3 promoter inhibitors; shares compounds with Peg3 prom inh-1; HeLa PEG-Prom luciferase reporter, luminescence, overnight; inhibition, % at 20 µM; hit rate 84% among 1,300; AID 602417;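 active = at 20 µM dose, 40% or more inhibition averaged across four replicates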
Mdm2-MdmX confirm: Mdm2/MdmX (human) interaction inhibition, confirmed | shares compounds with HIF-2a inh | SaOS-2 split-luciferase Mdm2/MdmX complementation, luminescence | inhibition, % at 8 µM | hit rate 99% among 740 | AID 504601;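 active = mean inhibition of the luminescence signal across two replicates at or above 26 percent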
HIF-2a inh conf: confirmation of HIF-2a inhibitors | shares compounds with HIF-2a inh | 786-0 RCC cells, HIF-2a luciferase reporter luminescence, overnight | inhibition, % at 18.8 µM | hit rate 56% among 1,800 | AID 651580;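 active = mean inhibition across four replicates of at least 40 percent at the single tested concentration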
HIF-1a cs: inhibits HIF-1a reporter, a counter-screen for HIF-2a inhibitors. shares compounds with HIF-2a inh. MiaPaCa-2 HIF-1a luciferase reporter, desferoxamine, overnight. inhibition, % at 18.8 µM. hit rate 72% among 1,800. AID 651589;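 active = mean inhibition of the reporter signal across four replicates at the single tested dose of 50% or more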
Starred values were filed as active, the others as inactive; · = no result given. A selection: hits, their analogues and other compounds. The true share with any hit is near 4%.

SMILES | TROY NFkB inh | HIF-2a inh | MITF TRPM1 inh | TWEAK-Fn14 inh | LMP1 NFkB inh | Peg3 prom inh-1 | Peg3 prom inh-2 | Mdm2-MdmX confirm | HIF-2a inh conf | HIF-1a cs
Cc1ccc(C)c(N2CCN(C(=O)c3ccc(CS(=O)Cc4ccc(Cl)cc4)o3)CC2)c1 (stereo not drawn) | 26.5 | 13.6 | 12.7 | 17.4 | 10.5 | 28.6 | · | · | · | ·
O=C(O)c1cccc(N/N=C/c2cccs2)c1 | -62.7 | 82.0* | 76.9* | 48.5 | 56.7* | 82.8* | 68.1* | · | 85.8* | -4.9
COc1ccc(NC(=O)CCN2C(=O)c3ccncc3C2=O)cc1OC | 15.2 | 3.2 | 10.4 | 9.0 | -11.0 | -1.3 | · | · | · | ·
O=C(Nc1sc2c(c1C(=O)O)CCCC2)c1ccccc1Cl | -35.1 | -52.2 | 2.1 | 15.2 | -1.1 | -4.0 | · | · | · | ·
Cc1ccc2nc(NC(=O)CSCC(=O)OCC(=O)c3ccc(Br)cc3)sc2c1 | 64.5* | 57.0* | 49.0 | 74.1* | 29.1 | 51.6* | 65.1* | · | 51.2* | 86.3*
CC(C)(C)C1=CC(=Nc2ccccc2N)C=C(C(C)(C)C)C1=O | -20.5 | 11.1 | 0.9 | 32.6 | -6.8 | 12.1 | · | · | · | ·
Cc1cc(C)c2ccc(N)nc2c1O | 8.6 | 8.9 | 74.5* | 68.8* | 1.8 | 69.8* | 58.1* | 89.2* | · | ·
Cc1nn(-c2ccccc2Cl)c(Cl)c1/C=N/Nc1nc2ccccc2s1 | 95.4* | 73.6* | 98.2* | 108.1* | 56.0* | 72.4* | 75.3* | 97.7* | 84.0* | 92.0*
Nc1nc(CCl)nc(Nc2cccc3ccccc23)n1 | 5.8 | 40.5* | · | 22.8 | · | 64.1* | 72.4* | 102.0* | · | ·
CC(C)CNc1ncnc2c1sc1nc(N3CCOCC3)c3c(c12)CC(C)(C)OC3 | 9.5 | 7.4 | -2.7 | -26.9 | 7.0 | 15.7 | · | · | · | ·
O=C(O)c1ccc(N/N=C/c2ccc3nccnc3c2)cc1 | 53.7* | 91.1* | 99.4* | 101.5* | 81.8* | 99.0* | 95.5* | · | 95.5* | 83.1*
COc1ccc(S(=O)(=O)N(C)CC(=O)NCc2ccco2)cc1OC | -7.5 | -3.8 | 3.9 | 11.1 | -1.4 | 9.4 | · | · | · | ·
CCOC(=O)c1ccc2nc(Nc3nc4ccc(F)cc4s3)sc2c1 | 87.2* | 90.7* | 96.4* | 99.3* | 24.2 | 95.9* | 93.1* | · | 93.4* | 72.5*
O=C(COC(=O)CC1SC(N2CCCC2)=NC1=O)Nc1c(F)c(F)c(F)c(F)c1F (stereo not drawn) | 0.9 | -1.1 | 2.7 | -17.4 | 1.0 | 1.0 | · | · | · | ·
CCOC(=O)c1c(NC(C)=O)sc2c(OCC(O)CN(CC)CC)c(Br)ccc12 (stereo not drawn) | -0.9 | 77.9* | 8.3 | -42.6 | -27.6 | 85.6* | 97.8* | · | 4.0 | 105.6*
Cc1ccc(CNC(=O)C(=O)NCC2OCCN2S(=O)(=O)c2ccc(Br)cc2)cc1 (stereo not drawn) | 10.9 | 11.1 | 24.0 | 18.5 | 4.9 | 22.3 | · | · | · | ·
C(=N\Nc1ccc2ccccc2n1)/c1ccc2c(c1)OCCO2 | 87.6* | 70.8* | 89.5* | 101.2* | 61.1* | 78.9* | 77.4* | · | 91.4* | 100.0*
Cc1ccccc1Cn1c(C)c(C(=O)NCC(C)C)sc1=O | -12.2 | -5.2 | · | -7.5 | · | 7.7 | · | · | · | ·
Cc1nc(-c2cccc(NC(=O)c3ccc(Br)o3)c2)cs1 | -44.9 | -88.1 | -7.9 | -7.5 | -9.4 | -96.9 | · | · | · | ·
O=c1cnnc(N/N=C/c2ccccn2)[nH]1 | 19.7 | 13.9 | 80.0* | -6.8 | 76.0* | 61.6* | 73.3* | 87.0* | · | ·
